HEK293 tox: kills HEK 293 cells; HEK 293 viability, ATP luminescence (CellTiter-Glo), 48-72 h; Potency, µM (series often up to 115 µM), inactives show at the highest dose activity change, negative = cytotoxicity, most hits filed as inhibitors; 94,000 tested, 6.6% active; note: nearly all actives have a fitted effect of over 60% in size
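Pintool-delivered compounds were incubated with HEK 293 cells (250 cells/well) at 37 degree Celsius for 48 or 72 hr. ATP-dependent luminescence (CellTiter-Glo) then reported remaining viable cells.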
3T3 cytotox: NIH 3T3 cell cytotoxicity | NIH 3T3 viability, CellTiter-Glo ATP luminescence, 48-72 h | Potency, µM (highest dose often 96.7 µM), inactives show at the highest dose activity change, negative = cytotoxicity, actives largely listed as inhibitors | 94,000 tested, 4.3% active; note: nearly all actives have a fitted effect of over 55% in size
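Luminescent ATP readout (CellTiter-Glo, 10 min RT) after 48 or 72 hr compound exposure of NIH 3T3 cells seeded at 400 cells/well in 1536-well format; quantitative HTS.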
SNCA expr inhib: reduces expression of the alpha-synuclein gene. HEK-293 SNCA-luciferase knock-in, luminescence, 24 h. Potency, µM (titrated, usually from 57.2 µM), for the others: top-dose activity change, negative = inhibition, hits mostly inhibitors. 140,000 tested, 0.17% active. AID 1671194;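 note: plate controls were DMSO cells for no effect and cell-free wells for full effect; nearly all actives have a fitted effect of over 45% in size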
NPR1 antag: human Npr1 receptor antagonism. P16066. HEK293 hNpr1 GloSensor cGMP, ANP-stimulated luminescence. Potency, µM (titrated, usually from 46.3 µM), for the others: at the highest dose activity change, negative = inhibition, usual class: inhibitors. 76,000 tested, 1.6% active. AID 1347048; calls by dose curve; note: nearly all actives have a fitted effect of over 60% in size
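Compound pre-incubated 30 min at room temperature on GloSensor-loaded HEK293 cells stably carrying hNpr1 and the pGS-40F cGMP biosensor. Stimulation uses hNppA at 0.1 nM final; luminescence is taken at baseline and 20 min post-agonist.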
Luciferase inh: inhibitors of firefly (Photinus pyralis) luciferase. AID 1347043. P08659. Potency, µM (series often up to 115 µM), usual class: inhibitors. 76,000 tested, 2.5% active. purified P. pyralis luciferase, luminescence, biochemical; note: nearly all actives have a fitted effect of over 65% in size
Target sequence (P08659 whole entry, looked up): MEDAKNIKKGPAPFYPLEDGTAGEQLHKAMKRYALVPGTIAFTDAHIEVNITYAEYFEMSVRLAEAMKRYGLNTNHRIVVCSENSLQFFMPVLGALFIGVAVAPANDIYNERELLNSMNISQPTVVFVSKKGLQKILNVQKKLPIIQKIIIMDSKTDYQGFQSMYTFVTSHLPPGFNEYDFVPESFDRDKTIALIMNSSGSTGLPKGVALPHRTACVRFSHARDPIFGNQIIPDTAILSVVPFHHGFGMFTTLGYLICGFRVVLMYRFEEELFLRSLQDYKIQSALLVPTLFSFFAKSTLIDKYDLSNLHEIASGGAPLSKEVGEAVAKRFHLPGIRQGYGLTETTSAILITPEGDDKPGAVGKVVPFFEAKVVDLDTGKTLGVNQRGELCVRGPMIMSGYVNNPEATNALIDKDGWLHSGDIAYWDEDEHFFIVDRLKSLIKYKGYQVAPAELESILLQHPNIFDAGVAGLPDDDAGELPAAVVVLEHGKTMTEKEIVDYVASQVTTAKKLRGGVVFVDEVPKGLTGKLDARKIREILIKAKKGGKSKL
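Purified 10nM P. pyralis luciferase with 10uM D-luciferin and 10uM ATP in 50mM Tris acetate pH 7.5, 10mM Mg acetate, 0.01% Tween-20, 0.05% BSA. qHTS titration; luminescence read by CCD imager.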
SNCA viab count: cell viability loss counter-screen. HEK-293-SNCA-luc viability, GF-AFC fluorescence, 24 h. Potency, µM (titrated, usually from 57.1 µM), inactives show at the highest dose activity change, negative = cytotoxicity, actives largely listed as cytotoxic. 150,000 tested, 0.12% active;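 note: 0% = DMSO-treated cells and -100% = medium-only wells without cells; nearly all actives have a fitted effect of over 30% in size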
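Cytotoxicity counterscreen: after 24 h compound treatment of genome-edited SNCA-luciferase HEK-293 cells, live-cell protease substrate GF-AFC read by fluorescence after 30 min; activity scaled between DMSO (0%) and medium-only (-100%), curves Hill-fitted.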
Numbers without * were called inactive; i = inactive; ? = inconclusive; . = no result given; [ ] = remark or other dose. Sampled rows, rich in hits. Any-hit rate of the full collection: about 7.4%. Unless noted, calls come from the whole dose curve; as a rule, active = well fitted curve in the direction sought with a large enough effect; inconclusive = small, poorly fitted or top-dose-only effect, or another doubt; inactive = no such curve, though single readings can be large; an effect the other way counts as inactive or inconclusive. Unless noted, % is set by controls: 0 for no effect and ±100 for the full control effect; potency is the fitted concentration of half-maximal effect.

SMILES	HEK293 tox	3T3 cytotox	SNCA expr inhib	NPR1 antag	Luciferase inh	SNCA viab count
COc1ccc(CCNC(=O)c2cc(-c3ccc(Cl)cc3)on2)cc1OC	.	.	-13%	.	.	-6%
O=C([C@@H]1CCCN1c1nccc(Nc2ccccc2Cl)n1)N1CCN(Cc2ccccc2)CC1	?	45µM*	-15%	.	.	-2%[12.5 µM]
O=C([C@H]1C[C@H](Oc2ccccc2)CN1C(=O)CC1CCCC1)N1CCOCC1	-23%	-25%	15%	0%	i	-1%
O=C(c1ccc2oc(-c3ccnc(Cl)c3)nc2c1)N1CCOCC1	?	35µM*	-23%	.	.	-5%[12.5 µM]
NC(=O)C1CCN(CC[C@H]2CN(C(=O)Nc3ccc(OC(F)(F)F)cc3)CC[C@H]2CC(=O)O)CC1	-2%	-6%	6%	0%	i	4%
CN(Cc1ccc(F)cc1)S(=O)(=O)c1cccs1	79µM*	-27%[138 µM]	-5%[87.6 µM]	6%[70.6 µM]	i	2%[87.6 µM]
Cc1ccc(OCCCCn2nnc3sc4c(c3c2=O)CCCC4)cc1	.	.	0%	.	.	16%
CN1CC(=O)N(C2CCCNC2)Cc2c(NCCO)ncnc21 (stereo not given)	-4%	5%	-25%	.	.	1%
COc1ccccc1CC(=O)N1CCN(c2cc(-c3cccs3)[nH]n2)CC1	40µM*	?	13%	?	i	-11%
COc1cc(OC)cc(C(=O)NC2CCCN(c3cc(-c4ccc(F)cc4)[nH]n3)C2)c1 (stereo not given)	45µM*	?	-1%	-12%	?	-3%
CSc1ccc(NC(=O)c2cc3c(s2)CN(C2CC2)C3)cc1	?	?	68%	11µM*	?	-1%
Cc1ccc(-c2cc3c(=O)n(CCNC(=O)c4ccc(N(C)C)cc4)ccn3n2)cc1C	-3%	i	52%	1%	i	1%
CC(=O)NC1(C)CCCN(Cc2ccc(Oc3ccccc3)cc2)C1 (stereo not given)	?	?	-1%[87.6 µM]	1%[70.6 µM]	?	16%[87.6 µM]
O=C(c1ccsc1)N1CCC(Oc2cccc(F)c2)C1 (stereo not given)	?	-16%	2%	0%	i	-2%
O=C(Cc1ccsc1)N1CCCn2cc(-c3ccccc3F)nc21	?	-27%	11%	2%	i	3%
O=C(c1ccc2oc(-c3ccncc3)nc2c1)N1CCCCC1	40µM*	?	16%	.	.	2%
O=C1Nc2ccccc2CN(Cc2ccccc2)C12CCNC2 (stereo not given)	?	89µM*	19%[87.6 µM]	.	.	-3%[87.6 µM]
CC(C)CN1CC[C@H](c2nc3c(C(N)=O)cccc3[nH]2)C1	?	?	29%[87.6 µM]	-8%[70.6 µM]	i	-7%[87.6 µM]
COc1cccc(-c2noc(CC3CCN(C(=O)c4cc(OC)c(OC)c(OC)c4)CC3)n2)c1	45µM*	?	4%	-18%	i	-15%
Cn1cccc1CN1CCC2(CC1)CC(c1cccnc1)=NO2	?	-12%[138 µM]	4%[87.6 µM]	-1%[70.6 µM]	i	-25%[87.6 µM]
COc1ccc(-c2cc(N3CCC(NC(=O)c4cc(Cl)ccc4F)C3)n[nH]2)cc1 (stereo not given)	?	?	-8%	-11%	i	3%
COC(=O)c1ccc2nc(C[C@@H]3C[C@@H](C(C)C)[C@H](CNC4CCCCC4)C=C3C)[nH]c2c1	?	18µM*	1%	-9%	i	-29%
COc1ccccc1N1CCN(c2ncccc2CNC(=O)c2ccoc2)CC1	-24%	-10%	8%	-8%	i	-2%
COCCCn1c(C)cnc1C1CCN(C(=O)Nc2ccc3c(c2)OCCO3)C1 (stereo not given)	-7%	i	55%	2%	45µM*	14%
CN1c2cc(C(=O)Nc3ccc(F)c(Cl)c3)ccc2C(=O)N2CCCCC21 (stereo not given)	?	?	115%	0%	i	12%[12.5 µM]
Cc1ccc(CC(=O)N2c3ccccc3CC2c2nnc(C3CCOCC3)o2)cc1 (stereo not given)	-15%	?	-4%	-1%	i	-7%
COc1ccc(-c2cnc3n[nH]c(-c4ccc(OC)c(F)c4)c3n2)cn1	?	?	-38%[87.6 µM]	1%[70.6 µM]	i	0%[87.6 µM]

Bioassay records: PubChem, National Center for Advancing Translational Sciences (NCATS)
